Mcl1 Bid PPI – Mcl-1/Bid interaction inhibition. Q07820. TR-FRET Mcl-1/Bid-Dy647 peptide binding, 1536-well. inhibition, % at 21.7 µM. 220,000 compounds, 0.97% hits. AID 1021;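 active = compounds that cut the binding signal by more than half at the single screening dose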;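 note: His-tagged Mcl-1 with europium anti-His antibody binding Bid BH3 peptide; 0% = Mcl-1 plus peptide wells and 100% = peptide-only wells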
Target sequence (Q07820 whole entry, looked up): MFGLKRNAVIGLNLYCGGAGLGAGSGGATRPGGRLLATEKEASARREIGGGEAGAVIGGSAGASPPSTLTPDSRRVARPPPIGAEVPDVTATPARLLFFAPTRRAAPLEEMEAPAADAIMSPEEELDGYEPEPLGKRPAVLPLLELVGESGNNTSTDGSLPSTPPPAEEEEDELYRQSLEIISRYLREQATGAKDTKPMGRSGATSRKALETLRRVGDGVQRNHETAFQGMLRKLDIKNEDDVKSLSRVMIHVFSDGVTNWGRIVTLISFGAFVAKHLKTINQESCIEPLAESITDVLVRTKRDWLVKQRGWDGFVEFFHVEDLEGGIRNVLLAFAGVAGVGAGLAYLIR
Bim-Mcl-1 – human Bim-Mcl-1 interaction inhibition; 190,000 compounds, 0.1% hits; Bead-based flow cytometry, Bim peptide-Mcl-1 binding; Q07820; inhibition, % at 10 µM; AID 1009; in the data active = inhibition above about 40%;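 note: 0% = no compound tracer wells and 100% = peptide blocker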
Mcl1 Noxa PPI – Mcl-1/Noxa interaction inhibition | 220,000 compounds, 1.5% hits | TR-FRET Mcl-1/Noxa peptide binding, 2 h | inhibition, % at 21.7 µM | Q07820 | AID 1022;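 active = compounds that cut the protein-peptide binding signal by more than 50% relative to plate controls in a single-dose test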;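 note: His-tagged Mcl-1 with rhodamine Noxa BH3 peptide and terbium anti-His antibody; 0% = Mcl-1 plus Noxa peptide wells and 100% = peptide-only wells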
MCL1-BIM inh – MCL1-BIM-BH3 interaction inhibition (human) | inhibition, % at 10.9 µM | GST-MCL1 / FITC-Bim-BH3 fluorescence polarization | AID 2057 | Q07820 | 320,000 compounds, 0.68% hits;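 active = inhibition above the mean inhibition of all tested compounds plus 3 SD, set per campaign, cut at about 40% in these data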;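 note: 0% = DMSO wells and 100% = unlabeled Bim-BH3 peptide control; higher means more loss of mP so more displacement of Bim peptide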
Bcl-xL primary – inhibitors of human Bcl-xL | inhibition, % at 10.9 µM | Q07817 | 320,000 compounds, 0.7% hits | GST-Bcl-xL / FITC-Bim BH3 peptide fluorescence polarization;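 active = inhibition above the mean of all tested compounds plus 3 SD, cutoff set per campaign, cut at about 30% in these data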;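 note: 0% = DMSO wells and 100% = unlabeled Bim-BH3 peptide competitor; inhibitors lower millipolarization by displacing the labeled peptide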
GLD-1 TGE inh – GLD-1-TGE RNA interaction inhibition (C. elegans); Q17339; purified GLD-1 + fluorescein TGE RNA, fluorescence polarization; AID 2280; 320,000 compounds, 0.44% hits; inhibition, % at 5.96 µM;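 active = percent inhibition above a per-plate cutoff, the plate mean of test compounds plus 3 SD, cut at about 30% in these data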;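 note: 0% = DMSO wells with GLD-1 and probe and 100% = wells lacking GLD-1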
An asterisk follows results filed as active; x = not tested or not shown. A selection: hits, their analogues and other compounds. The true share with any hit is near 2.3%.

SMILES	Mcl1 Bid PPI	Bim-Mcl-1	Mcl1 Noxa PPI	MCL1-BIM inh	Bcl-xL primary	GLD-1 TGE inh
O=C1c2c(O)cc(O)cc2O[C@@]12c1c(cc(O)c3c1O[C@H](c1ccc(O)cc1)[C@@H](O)C3)O[C@@H]2c1ccc(O)cc1	7	-2	66*	14	10	1
C[C@H]1CN=C(Nc2ccccc2)N1CC1CCC1	x	x	x	1	-1	4
COc1ccc(OC)c(Nc2nc(=O)c3cccnc3s2)c1	-59	0	56*	x	x	x
COC(=O)[C@@]1(Cc2ccc(F)cc2)[C@H]2c3cc(C(=O)N4CCCC4)n(CCc4ccc(O)c(O)c4)c3C[C@H]2CN1C(=O)c1ccccc1	-7	17	65*	12	12	14
CCN1CCN(Cc2ccc(NC(=O)c3ccc(C)c(NC(=O)c4ccc5n[nH]nc5c4)c3)cc2C(F)(F)F)CC1	-46	x	10	-3	5	-6
CCN(CC)S(=O)(=O)c1cccc(NC(=O)CN2C(=O)c3ccc([N+](=O)[O-])cc3C2=O)c1	-20	-5	2	-5	1	0
COC(=O)c1ccc(=O)c2nc3/c(=C/O)c(O)cc(=O)c3[nH]c12	75*	x	98*	97*	90*	4
COc1c(C(=O)NCCSC(C)(C)C)ccc2ccccc12	-36	0	-8	2	0	5
CC1CCC(=C(C#N)c2nc(-c3cc4ccccc4oc3=O)cs2)CC1 (centres undefined)	-16	0	10	5	4	-4
COc1cc(C2C(C#N)=C(N)OC3=C2C(=O)CCC3)c([N+](=O)[O-])cc1OC (centres undefined)	-18	2	97*	194*	156*	98*
CS(=O)(=O)NCC(c1ccco1)N1CCN(c2ccc(F)cc2)CC1 (centres undefined)	-20	-2	7	0	4	7
CN(C)CCN(C(=O)c1ccccc1Cl)c1nc2c(Cl)cccc2s1	57*	-4	-7	0	7	5
O=C(CSc1nnc(COc2ccccc2Cl)o1)NC(=O)NCc1ccco1	-40	x	81*	25	3	1
O=C(c1ccccc1)N1CCN(C2CC3CCC2C3)CC1 (centres undefined)	57*	-3	-14	-1	1	-3
CC(/C=C/c1ccc(N(C)C)cc1)=N/N=C1/NC(=O)CC(C(=O)Nc2ccc(Cl)cc2)S1 (centres undefined)	-57	-2	-62	-33	-7	-12
O=C(O)C1CN(c2ncccc2[N+](=O)[O-])C1	-13	1	7	-2	1	9
CC/C(=N/Nc1ccc(Cl)cc1)c1cnnc(SC)n1	-15	-3	10	11	10	6
CN(CC(=O)NNC(=O)CCNS(=O)(=O)c1ccccc1)S(=O)(=O)c1ccc(Cl)cc1	x	x	x	4	4	2
CC12CCC(C(=O)Nc3ccccc3N3CCOCC3)(CC1=O)C2(C)C (centres undefined)	-8	1	4	4	-1	2
Nn1c(SCC(=O)NCCN2C(=O)CSC2=O)nnc1-c1ccc(OC(F)F)cc1	x	x	x	-10	-8	1
Cc1ccc(Nc2nc(=O)c3cccnc3s2)cc1	-18	x	-9	-2	3	-8
Cc1cccc(CN2CCC(Oc3ccc(C(=O)N4CCCCC4)cc3)CC2)c1	x	x	x	6	-1	2
Cc1ccc(C(=O)OC(C)CN2C(C)CCCC2C)cc1 (centres undefined)	x	x	x	0	-3	-10
COCCNC(=O)c1noc2c1CCc1cc(OC)ccc1-2	1	-4	65*	9	0	3
Cc1ccc(C)c(S(=O)(=O)N2CCN(CC(=O)N3CCc4ccccc4C3)CC2)c1	62*	0	7	2	6	11
O=C(NCc1cccnc1)/C(=C/c1ccc(-c2ccc(Cl)cc2)o1)S(=O)(=O)c1ccccc1	31	-2	20	6	1	3
Cc1ccc(-c2cc(C(=O)Nc3ccc(S(=O)(=O)Nc4ncccn4)cc3)[nH]n2)c(O)c1C	-5	x	56*	3	4	-1
